From ChEMBL document CHEMBL3988442, “University of Dundee, Small-Polar-MMV Screening Library” (2021) come the findings set out here.

Hit rate of the full screen: of about 69,000 compounds, about 950 (1.4%) showed an effect of 50% or more. Many of the other results were omitted from the sample, so strong results are more common in it than they were.

The assay relates to Mycobacterium tuberculosis. Description: Cornell M. t heat shock assay. Also: in the data most compounds retested in dose-response had high values. On the set-up: dose or concentration left out as unconfirmed. It is filed as functional, organism-based.
With `Cc1cc(NCc2ccc(CO)cc2)n2nc(C)cc2n1`, the “Percent Effect” value came to 10.67%.

Take `Fc1cnc(N2CCCC3(CN(Cc4ccncc4)CCO3)C2)nc1.O=C(O)C(F)(F)F.O=C(O)C(F)(F)F` (stereo not drawn): the “Percent Effect” value worked out at 10.78%.

For `CCc1ncnc2c1CCN(CC(=O)N(C)C)CC2.O=C(O)C(F)(F)F`, the “Percent Effect” value is on record as -2.001%.

Take `CCOCCCNc1ncc(-c2cccc(F)c2)c(-c2nccn2C)n1`: the “Percent Effect” value is 8.299%.

Regarding `Cc1cccc(C)c1CCNC(=O)N1CCCC2(C1)OCCO2`, the “Percent Effect” value is listed as 5.49%.

Take `Cc1ncsc1CN1CCOC(C)(C(=O)N(C)C)C1` (stereo not drawn): the “Percent Effect” value is on record as -16.31%.

`Fc1cnc(N2C[C@@H](OCC3CCOCC3)[C@H]3OCCC[C@H]32)nc1.O=C(O)C(F)(F)F`: the “Percent Effect” value was 41.59%.

For `COc1c[nH]c(C(=O)Nc2nc(C(C)(C)C)cs2)cc1=O`, the “Percent Effect” value came to 39.24%.

As for `COCCNC(=O)c1ccc2ccc(N(C)CC3CC3)n2c1`, the “Percent Effect” value worked out at 24.26%.

In the case of `Cc1nc(C)n(CC2CCCN2Cc2ncc(C(C)(C)C)o2)n1` (stereo not drawn), the “Percent Effect” value is given as 8.269%.

For the compound `CCCc1cc(=O)n(CC(=O)NCCOC)c(-n2nc(C)cc2C)n1`, the “Percent Effect” value was 103.9%.

Regarding `CCc1nnc(CSc2ccccn2)o1`, the “Percent Effect” value is recorded as 0.1559%.

Take `CN(C)C(=O)[C@H]1CO[C@H]2CCN(c3ncc(F)cn3)C[C@H]2C1.O=C(O)C(F)(F)F`: the “Percent Effect” value came to 5.292%.

Consider `O=C(O)C(F)(F)F.O=C([C@@H]1C[C@@H]2CCN(Cc3ccoc3)C[C@H]2O1)N1CCCC1`, for which the “Percent Effect” value was found to be 5.199%.

With `c1ccc(CO[C@@H]2CN(Cc3ccoc3)[C@@H]3COC[C@@H]32)nc1`, the “Percent Effect” value was 52.89%.

In the case of `Cc1cnn(CC2CN(CCCS(C)(=O)=O)CCO2)c1` (stereo not drawn), the “Percent Effect” value was 7.266%.

`COc1cc(N2C[C@H](C(=O)NCC3CC3)[C@@H]3CCO[C@@H]3C2)ncn1.O=C(O)C(F)(F)F`: the “Percent Effect” value is recorded as -37.92%.

As for `COc1cc(C(=O)Nc2nc(C)no2)ccc1C`, the “Percent Effect” value is listed as 106.9%.

As for `COc1ccccc1Cc1cncc(N2CC(C(=O)O)C2)n1.Cl`, the “Percent Effect” value is listed as 2.257%.

Take `Cc1nc(N2CCOCC2)nc2c1CCN(Cc1nccn1C)CC2.O=C(O)C(F)(F)F`: the “Percent Effect” value turned out to be -4.986%.

In the case of `Cc1nc2c(Nc3cccc(C#N)c3)nc(N)nc2n1C`, the “Percent Effect” value is reported as 102.2%.

`COCCNC(=O)c1cccnc1Oc1ccc(Cl)cc1`: the “Percent Effect” value is recorded as 50.01%.

For the compound `CNc1cncc(C2CCCN2Cc2cccc(C)n2)n1` (stereo not drawn), the “Percent Effect” value is 0.9246%.

Take `CC(Cn1cncc1-c1cnn(Cc2ccccc2)c1)N1CCCCC1.Cl` (stereo not drawn): the “Percent Effect” value is given as -9.415%.

Turning to `CN1CCN(C(=O)c2csnn2)c2ccccc21`, the “Percent Effect” value is listed as -18.09%.

On to `CC1CN(CC(=O)NCCc2ccccc2)CCN1c1nccs1` (stereo not drawn), for which the “Percent Effect” value was -17%.

As for `CNC(=O)c1ccc(S(=O)(=O)NCCc2ccccn2)cc1`, the “Percent Effect” value was -8.04%.

Turning to `Cc1[nH]/c(=N\C(=O)c2csc(NC3CCCC3)n2)sc1C`, the “Percent Effect” value is recorded as 101.9%.

Turning to `N#Cc1cccc(OC23CCCN(CC2)C3)c1` (stereo not drawn), the “Percent Effect” value is listed as -19.96%.

Turning to `CN(C)S(=O)(=O)N1CCC[C@]2(C[C@@H](Oc3ncccc3F)CO2)C1.O=C(O)C(F)(F)F`, the “Percent Effect” value was found to be -8.336%.

With `CCCc1ccc(N2CCN(Cc3nc4ccccc4n3C)CC2)cc1`, the “Percent Effect” value is 103%.

As to `CCOc1ncccc1NC(=O)c1sccc1C`, the “Percent Effect” value came to 102.4%.

For the compound `c1cnn(CCNCCCOc2ccc3c(c2)OCO3)c1`, the “Percent Effect” value came to 0.6427%.

For `CCCC(O)CN1CCC(=O)N(CCOC)Cc2cc3c(cc21)OCO3` (stereo not drawn), the “Percent Effect” value is given as 26.79%.

Take `Nc1cc(CCC2CN(Cc3ccc4cc[nH]c4c3)CCO2)ccn1` (stereo not drawn): the “Percent Effect” value is on record as -29.21%.

For the compound `CCCN1CCC2(CC1)CN(C(=O)c1cccnc1)c1ccc(F)cc12.O=C(O)C(F)(F)F.O=C(O)C(F)(F)F`, the “Percent Effect” value is reported as 1.02%.

For the compound `COCCN(CCc1ccccc1)Cc1nc2c(cnn2C)c(=O)[nH]1`, the “Percent Effect” value was determined as 50.74%.

On to `Cc1ccc(C)c(NC(=O)C(C)N2CCCN(c3nccs3)CC2)c1` (stereo not drawn), for which the “Percent Effect” value came to 26%.

As for `Cc1ccc(N2CCC3(CC2)CNC(=O)CO3)nn1.O=C(O)C(F)(F)F`, the “Percent Effect” value is -15.23%.

On to `COCCNc1nc2c(c(NCCc3cccs3)n1)CCNCC2`, for which the “Percent Effect” value is given as 55.02%.

In the case of `COc1ccc(CN(Cc2cccnc2)CC2CCCO2)c(OC)c1.O=C(O)CC(O)(CC(=O)O)C(=O)O` (stereo not drawn), the “Percent Effect” value was 5.923%.

For the compound `CN(C)C(c1ccccn1)[C@H]1CC[C@H](CNC(=O)CC2CCCC2)CC1` (stereo partly drawn), the “Percent Effect” value is -9.462%.

Turning to `Cc1noc(C)c1CN1C[C@@H]2COC[C@H](C(=O)N3CCCCO3)[C@@H]2C1.O=C(O)C(F)(F)F`, the “Percent Effect” value stood at 10.78%.

For the compound `Cc1cnc(NC(=O)c2cccc(CN(C)Cc3ccno3)c2)s1`, the “Percent Effect” value is given as 6.699%.

For the compound `CCC(C)(N)c1nc(C(C)C)cc(=O)[nH]1.Cl` (stereo not drawn), the “Percent Effect” value is recorded as 7.893%.

In the case of `Cc1ccc(Cl)cc1N1CCC(CNC(=O)CCn2ccnc2)C1` (stereo not drawn), the “Percent Effect” value is on record as 172.3%.

In the case of `O=C(CC1CC1)N1CCn2cc(Cn3cccn3)nc2C1.O=C(O)C(F)(F)F`, the “Percent Effect” value is -0.6568%.

Regarding `Fc1ccc(CN2CCCC3(CCN(Cc4ncc[nH]4)C3)C2)cc1F` (stereo not drawn), the “Percent Effect” value was 0.7553%.

Take `COC(=O)N1C[C@H]2CC[C@@H]1CN(Cc1cscn1)C2`: the “Percent Effect” value is 1.905%.

As to `Oc1ccccc1N1CCN(c2ncnc3sc4c(c23)CCNC4)CC1`, the “Percent Effect” value came out at -21.81%.

Consider `COCCNC(=O)c1cn(C(C)(C)C)c2ncccc12`, for which the “Percent Effect” value is given as 84.66%.

As to `CN(CC1CCCO1)c1nc(-c2cccnc2)nc2c1CCNCC2` (stereo not drawn), the “Percent Effect” value is on record as -30.46%.

Consider `CS(=O)(=O)NC[C@@H]1OC[C@H]2CN(Cc3ccccc3)CC[C@H]21.O=C(O)C(F)(F)F`, for which the “Percent Effect” value is recorded as 25.84%.

Turning to `COCCC(=O)N1C[C@H]2CN(Cc3cccc(C)n3)C(=O)[C@H]2C1.O=C(O)C(F)(F)F`, the “Percent Effect” value is on record as -12.42%.

Take `CCc1noc(CS(=O)(=O)Cc2ccccc2C)n1`: the “Percent Effect” value stood at 31.56%.

In the case of `CC(C)NC(=O)Nc1ccc2c(c1)ncn2CC(=O)NCCN(C)C`, the “Percent Effect” value is -0.1313%.

For the compound `CC(C)(C)C(=O)N1C[C@H](c2ccsc2)[C@H]2CN(C3CCCCC3)CC[C@H]21.Cl`, the “Percent Effect” value is 6.818%.

With `O=C(NCc1ccccn1)[C@@H]1COC[C@H]2CN(C3CCOCC3)C[C@H]21.O=C(O)C(F)(F)F.O=C(O)C(F)(F)F`, the “Percent Effect” value was determined as 0.9957%.

With `Cc1oncc1C(=O)NCc1cc(=O)n2c(n1)CN(C(C)C)CCC2.O=C(O)C(F)(F)F`, the “Percent Effect” value was found to be -32.5%.

As to `CC(C)(C)C(=O)NC(c1nccs1)C1CCN(CC2CCCCC2)CC1.Cl` (stereo not drawn), the “Percent Effect” value is 4.524%.

Consider `CC(C)c1nnc(N2C[C@@H]3CC[C@H](C2)N(Cc2ccccc2)C3)s1`, for which the “Percent Effect” value is on record as 34.82%.

For `Cc1c(C2N3C[C@]4(C(C)C)CN2C[C@](C(C)C)(C3)C4=O)[nH]c(=O)[nH]c1=O` (stereo partly drawn), the “Percent Effect” value was 1.038%.

With `Cc1cccc(CN2CCCC2c2cccc(Nc3nccs3)n2)c1` (stereo not drawn), the “Percent Effect” value was found to be 104%.

Take `CC(=O)Nc1nc(C(=O)N2CCCC(c3cc(C)[nH]n3)C2)cs1` (stereo not drawn): the “Percent Effect” value is on record as -17.82%.

In the case of `Cc1cc(C2CCC2)nc(N2CCC3(CCNC(=O)CC3)CC2)n1`, the “Percent Effect” value came out at 9.358%.

With `Cn1ncc2c1NC(=O)CC2c1ccc(Cl)cc1Cl` (stereo not drawn), the “Percent Effect” value is 51.94%.

As for `Cc1c(NC(=O)c2cccc(Br)c2)c(C(=O)N(C)C)nn1C`, the “Percent Effect” value is given as -8.879%.

`Fc1cccc(Cl)c1CNCCOc1ccccn1`: the “Percent Effect” value was -12.87%.

For the compound `Cc1ccc(C(=O)N2CCC3(CC2)COC(COc2cccnc2)C3)o1.O=C(O)C(F)(F)F` (stereo not drawn), the “Percent Effect” value turned out to be -31.88%.

Consider `Cc1cccnc1NCCNc1cc(C(C)C)nc2ccnn12`, for which the “Percent Effect” value is reported as 97.5%.

Consider `Cl.O=C(NC1CCCC1)c1ccc(C2CCCNC2)nc1` (stereo not drawn), for which the “Percent Effect” value amounted to -7.361%.

For the compound `CCc1ccc(CN2C[C@H](OC)[C@H]3COC[C@H]32)o1.O=C(O)C(F)(F)F`, the “Percent Effect” value amounted to 46.3%.

With `CC(C)NC(=O)CNC(=O)c1csc(Cc2ccccc2F)n1`, the “Percent Effect” value came out at -1.27%.

As to `CCCc1nc(NCCOC)c2c(n1)c(C)nn2CC`, the “Percent Effect” value came out at -17.61%.

Consider `O=C(O)C(F)(F)F.O=C(O)C(F)(F)F.O=C(c1cccnc1)N1CCC2(CC1)COC(COc1ccccn1)C2` (stereo not drawn), for which the “Percent Effect” value came to -16.52%.

For the compound `CC(C)NC(=O)CCC(=O)N1CCC(c2noc3cc(F)ccc23)CC1`, the “Percent Effect” value came to 74.12%.

As for `Cc1cccc(CN2CCCC2c2cccc(CCC(=O)O)n2)c1` (stereo not drawn), the “Percent Effect” value is -20.44%.

Regarding `Cn1cc(CN2CCC(F)(F)C3(CCN(c4ncccn4)C3)C2)cn1.O=C(O)C(F)(F)F.O=C(O)C(F)(F)F` (stereo not drawn), the “Percent Effect” value is -18.65%.

In the case of `CC(C)CN1CCN(C)C2(CCN(Cc3ccsc3)CC2)C1=O.O=C(O)C(F)(F)F.O=C(O)C(F)(F)F`, the “Percent Effect” value was -18.88%.

As to `CC(C(=O)N1CCCC1)n1nc(-c2cccs2)cc(N)c1=O` (stereo not drawn), the “Percent Effect” value came out at -4.273%.

Regarding `O=C(CCc1cc(O)no1)N1CCC(Cc2ccc(F)cc2)CC1`, the “Percent Effect” value is recorded as 4.65%.

For the compound `O=C1CCCC2=C1C(c1ccccc1Cl)Nc1nonc1N2` (stereo not drawn), the “Percent Effect” value was 3.129%.

With `CCN(CC)Cc1ccc(C(=O)N2CCN(CC(C)O)CC2)cc1` (stereo not drawn), the “Percent Effect” value was found to be 9.654%.

In the case of `Cc1cc(C)c(CNC(=O)NCC2CCOC2)c(=O)[nH]1` (stereo not drawn), the “Percent Effect” value was -20.09%.

`Cl.NC(=O)C1CNCCN1C(=O)COc1ccccc1` (stereo not drawn): the “Percent Effect” value is recorded as -11.48%.

Take `Cc1ccc(CN2CC3(CCN(C(=O)c4cccnc4)C3)C2)o1.O=C(O)C(F)(F)F.O=C(O)C(F)(F)F`: the “Percent Effect” value is listed as 25.41%.

Take `Cc1cccc(CN2C(=O)C[C@@H]3[C@@H]2CCN3Cc2ccsc2)n1.O=C(O)C(F)(F)F.O=C(O)C(F)(F)F`: the “Percent Effect” value is on record as -5.235%.

For the compound `CCN(CC)S(=O)(=O)N1CCCC1c1cccc(Nc2ncc(C)s2)n1` (stereo not drawn), the “Percent Effect” value is reported as 70.89%.
